# NTR1 agonist – agonists of human neurotensin receptor NTR1; actives 0.17% (n = 330,000); NTR1-U2OS beta-arrestin-GFP spot imaging, agonist mode; AID 493036; activation, % at 20 µM;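 active = activation at or above 40% of the spot to cytoplasm intensity ratio, with at least 20 cells analyzed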;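 note: 0% = DMSO without peptide and 100% = 100 nM NTR1 peptide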
# Target sequence (P30989 whole entry, looked up): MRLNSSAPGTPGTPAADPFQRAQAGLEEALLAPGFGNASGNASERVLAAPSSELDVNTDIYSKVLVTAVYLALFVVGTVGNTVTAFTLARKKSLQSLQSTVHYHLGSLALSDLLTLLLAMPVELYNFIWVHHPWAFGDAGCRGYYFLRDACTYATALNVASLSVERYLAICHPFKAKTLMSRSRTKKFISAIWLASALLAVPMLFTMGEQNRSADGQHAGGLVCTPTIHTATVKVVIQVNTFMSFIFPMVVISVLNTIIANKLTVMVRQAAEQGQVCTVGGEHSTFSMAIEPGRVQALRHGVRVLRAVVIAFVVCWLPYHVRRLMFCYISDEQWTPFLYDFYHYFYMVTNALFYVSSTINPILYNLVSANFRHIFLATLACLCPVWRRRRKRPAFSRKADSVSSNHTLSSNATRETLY
# Bfl-1 A1 inh – inhibitors of the anti-apoptotic protein A1, read as caspase activation; MEF A1-2A-BIM cells, Caspase-Glo 3/7 luminescence, 3 h; percent of clofoctol response, vehicle zero; caspase activation, % (concentration not given with the values); actives 0.066% (n = 330,000);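 active = over half of replicate activation scores above 10%, or exactly half above 10 with the replicate mean above 10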
# Jurkat NFkB inh – lowers PMA/ionomycin-induced NF-kB signal in Jurkat cells; PMA/ionomycin-induced NF-kB luciferase reporter, luminescence; inhibition, % at 4 µM; actives 0.53% (n = 330,000); AID 435003; in the data active = inhibition above about 50%
# Beta apoptosis – beta cell apoptosis inhibition | actives 0.8% (n = 300,000) | INS-1E cytokine-induced death, ATP luminescence, 48 h; percent of positive-control rescue, neutral wells zero | protection from apoptosis, % (no concentration beside the values);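 active = Every replicate reaches about 75%, or at least half do and their mean reaches it too, limit read from the data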;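 note: 0% = cytokine-treated negative control wells and 100% = positive control rescue; higher means more ATP so stronger rescue from cytokine killing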
# 697 NFkB inh – inhibitors of the PMA/ionomycin-induced NF-kB reporter in 697 B cells. actives 0.33% (n = 330,000). 697 B-cell NF-kB luciferase reporter, 16 h. inhibition, % at 4 µM; in the data active = inhibition above about 35%
# Mdm2 MdmX PPI – disrupts the human Mdm2-MdmX interaction | SaOS-2 split-luciferase Mdm2/MdmX complementation, luminescence | AID 485346 | O15151+Q00987 | actives 3% (n = 330,000) | inhibition, % at 8 µM;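 active = inhibition of at least 50% at 8 µM in the primary screen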
# Mdm2-MdmX conf – human Mdm2/MdmX binding inhibition, confirmed; shares compounds with Mdm2 MdmX PPI; AID 489028; luminescent assay; actives 55% (n = 10,000); inhibition, % at 8 µM; in the data active = inhibition above about 40%
# Full FLuc ctr – counter-screen for Mdm2/MdmX inhibitors: full-length luciferase; shares compounds with Mdm2 MdmX PPI; SaOS-2 full-length luciferase counterscreen, luminescence; inhibition, % at 8 µM; actives 77% (n = 6,200); AID 504607;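 active = mean inhibition at 8 µM reaching about 37%, which flags the compound as non-specific, limit read from the data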;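 note: p53-null SaOS-2 cells with luciferase driven by a doxycycline-inducible promoter; compound on cells about two nights before reading with doxycycline added after day one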
# * marks the source's active call; other numbers are inactive results; . = no result shown. Hits are enriched below; roughly 3.8% of the tested compounds scored in any of these assays.
SMILES,NTR1 agonist,Bfl-1 A1 inh,Jurkat NFkB inh,Beta apoptosis,697 NFkB inh,Mdm2 MdmX PPI,Mdm2-MdmX conf,Full FLuc ctr
O=C(O)c1ccc(Cn2cc(/C=C\[N+](=O)[O-])c3ccccc32)o1,0.3,2.3,8.9,8.6,-0.4,15.7,.,.
O=C(O)COc1ccccc1C(Nc1ccccn1)c1cc(Cl)c2cccnc2c1O (centres undefined),1.2,0.0,2.2,-7.6,2.0,6.1,.,.
Cc1ccc(C)c(CN2CCC(CNC(=O)Nc3ccc(C)c(C)c3)CC2)c1,1.6,1.1,17.0,-1.0,-6.5,18.4,.,.
O=C(CN1C(=O)/C(=C\c2ccccc2Cl)Oc2ccccc21)NCc1cccnc1,0.8,0.1,-13.6,11.2,-11.2,75.7*,1.1,.
C/C(Cl)=C\Cn1c(O)c(N=NC(N)=S)c2cc(Br)ccc21,17.7,-1.2,4.6,29.9,17.6,74.6*,49.0*,74.4*
CCOC(=O)C1CN(S(=O)(=O)c2cc(OC)ccc2OC)C1,-0.3,0.0,-5.8,-0.8,-11.0,-11.0,.,.
O=C(N/N=C/c1ccccc1O)C1CC(=O)N(c2ccc(F)cc2)C1 (centres undefined),-0.5,3.7,7.9,26.0,9.5,51.8*,38.1,43.7*
CN(CC1COc2ccccc2O1)C(=O)c1ccc(Cl)c(S(=O)(=O)N2CCCCCC2)c1 (centres undefined),3.1,-0.2,9.2,-1.7,5.3,25.8,.,.
COc1ccc(C)cc1N(CC(=O)NC1CCCC1)C(=O)Cn1nnc(-c2ccc(C)o2)n1,-1.7,.,2.2,.,2.3,7.1,.,.
COc1ccccc1N1CCN(C2CCCN(C(=O)c3snnc3C)C2)CC1 (centres undefined),-1.4,-0.2,6.4,-4.1,-1.1,18.4,.,.
Cc1cc(C)cc(NC(=O)COc2coc(CN3CCc4ccccc43)cc2=O)c1,0.7,-0.2,8.3,10.6,15.9,29.4,.,.
COC(=O)Nc1ccc2c(c1)N(C(=O)CCCl)c1ccccc1S2,.,0.8,.,-6.7,.,.,.,.
CCN1C(=NCc2cccc(Cl)c2)N[C@@H](c2cccc(F)c2)C(C(=O)OC)=C1C,3.3,0.2,7.3,3.9,-17.1,46.6,.,.
COC(=O)c1cccc(NC(=O)Nc2ccc(Cl)cc2)c1,3.4,1.7,-1.8,8.4,-69.7,18.1,.,.
O=c1c2ccccc2sn1-c1ccc(F)cc1,-2.6,-11.7,-22.6,5.9,-0.7,50.9*,11.6,.
O=Cc1cn(CCOc2ccccc2F)c2ccccc12,1.3,-0.5,-14.2,-5.7,-23.3,-25.9,.,.
COc1ccc(-c2nsc3c(N4CCCCC4C)ncnc23)cc1 (centres undefined),8.4,-3.8,41.8,1.6,15.9,83.6*,90.7*,24.8
O=C(Nc1ccccc1)c1cc(N2CCOCC2)nc2ccccc12,-0.2,0.8,9.4,-0.9,13.8,17.2,.,.
Cn1ncc2c(Nc3ccc(O)cc3)nc(Cl)nc21,-1.0,-0.4,-4.8,-4.3,-1.1,18.3,.,.
CCOC(=O)c1ccc(Nc2sc(C(=O)c3cccc([N+](=O)[O-])c3)c(N)c2C#N)cc1,3.1,-0.2,13.7,33.5,-27.4,75.0*,74.2*,44.4*
C=CCc1cccc(/C=N/NC(=O)C(C)Nc2cccc(C)c2)c1O (centres undefined),5.0,0.3,6.8,22.2,5.0,70.5*,55.6*,34.9
Oc1[nH]c2c(Cl)cc(Cl)cc2c1N=NC(=S)NCC1CCCO1 (centres undefined),21.6,-0.7,11.5,52.1,-6.0,97.6*,45.4*,49.6*
COc1cc(/C=C/c2ccc3cccc(O)c3n2)ccc1O,19.9,-1.8,-54.8,19.7,-132.1,99.7*,-41.0,.
Cc1cc(-n2c(C)cc(C(=O)CCl)c2C)no1,8.2,0.2,7.0,8.7,10.5,79.2*,67.4*,86.8*
CN(CC(=O)NCC(=O)Nc1ccc(F)c(F)c1F)C1CCS(=O)(=O)C1 (centres undefined),0.3,0.7,3.1,-2.1,17.7,20.5,.,.
SMILES,NTR1 agonist,Bfl-1 A1 inh,Jurkat NFkB inh,Beta apoptosis,697 NFkB inh,Mdm2 MdmX PPI,Mdm2-MdmX conf,Full FLuc ctr
COC(=O)C1=C(C)N(Cc2ccccc2)C(=NCc2cccc(C(F)(F)F)c2)N[C@H]1c1cccc(C(F)(F)F)c1,22.6,0.2,2.8,99.1*,8.7,100.5*,100.1*,49.4*
O=C1c2cc(Br)ccc2N(Cc2ccc(Br)cc2)S(=O)(=O)C1c1cc(Cl)c(Cl)cc1[N+](=O)[O-] (centres undefined),2.9,-0.8,-4.5,9.2,-7.3,30.6,.,.
COC(=O)C1=C(C)N(Cc2ccccc2)C(=NCCCCO)N[C@H]1c1cccc(C(F)(F)F)c1,0.0,0.9,-6.4,-3.8,4.6,51.6*,34.5,.
O=C(CCCN1C(=O)/C(=C\c2ccccc2)SC1=S)Nc1ccc(O)cc1,7.2,-0.3,6.0,-31.8,11.5,98.7*,99.5*,33.2
COc1ccc(NC(=O)CN2CCN(C3c4ccccc4-c4ccccc43)CC2)c(OC)c1,10.3,-0.4,2.6,9.9,-24.9,94.4*,20.7,.
Oc1ccc(CN2CCN(c3ccccc3)CC2)c2cccnc12,2.2,0.9,4.3,43.2,-24.8,78.3*,65.5*,66.7*
CN1CCc2c(sc(NC(=O)c3ccc(S(=O)(=O)N4CCc5ccccc54)cc3)c2C(N)=O)C1,15.0,-0.7,-15.3,2.7,-21.0,96.3*,82.8*,24.1
Cc1ccc(N(CC(=O)NCc2ccc(F)cc2)S(=O)(=O)c2c(C)nn(C)c2C)cc1,-0.5,1.1,0.9,20.3,7.5,64.2*,63.0*,63.2*
COc1ccccc1N=c1oc2cc(O)ccc2cc1C(N)=O,-0.4,-14.1,2.1,16.7,-37.6,24.3,.,.
CCC/C(=C1/c2ccccc2C(=O)N1c1ccccc1)c1ccc2[nH]ccc2c1,22.7,0.0,6.7,19.0,12.9,59.1*,52.4*,45.4*
c1ccc(Oc2nc(-c3ccccn3)nc3ccccc23)cc1,1.4,-5.0,-19.5,47.2,-24.6,33.2,.,.
O=C(c1ccc(Cl)c(Cl)c1)N1CCC(=O)N(C(COCc2ccc(Cl)cc2)Cc2ccccc2)CC1 (centres undefined),8.5,-0.5,-3.8,13.8,9.8,52.3*,26.9,.
CCc1ccc(OCCNc2cc(N3CCNC(C)C3)ccc2[N+](=O)[O-])cc1 (centres undefined),3.3,2.0,14.5,24.7,-1.8,95.2*,38.4,75.5*
Cc1ccc(N(CC(=O)NC(C)C)C(=O)CCC(=O)Nc2ccccn2)cc1,1.4,0.5,-18.5,-3.7,0.7,-12.0,.,.
COc1ccccc1OC(C)C(=O)Nc1nc(-c2ccc(S(=O)(=O)N3CCOCC3)cc2)cs1 (centres undefined),0.9,0.8,-8.2,0.0,-48.9,22.6,.,.

# Screening results from PubChem.
